NPR1 activator: GC-A (human) enzyme activation. activation, % at 10 µM. HEK293 GC-A cells, cGMP TR-FRET, EC30 ANP; 0% at EC30 ANP, 100% saturating ANP. P16066. 370,000 tested, 0.14% active; in the data active = activation above about 40%
NPR2 activator: GC-B (human) receptor activation | P20594 | HEK293-GC-B cells, CNP EC30, cGMP TR-FRET; 0% at EC30 CNP, 100% saturating CNP | activation, % at 10 µM | 370,000 tested, 0.11% active | AID 1920062;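 active = activation at 10 µM reaching about 35% in either raw or pattern-adjusted values, limit read from the data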
V-ATPase pH: regulators of yeast V-ATPase proton transport; S. cerevisiae, pHLuorin cytosolic pH fluorescence; AID 504577; 350,000 tested, 0.37% active; response, % at 10 µM; in the data active = response mostly above about 7.3%, no sharp cut-off; inactive = mostly below about 5.4%; note: actives read high
PG9 Ab binder: binds the HIV-1 gp120 antibody PG9; TR-FRET gp120-PG9 antibody binding; inhibition, % at 6.7 µM; 360,000 tested, 0.43% active; AID 624416; in the data active = inhibition above about 8.5%
Rev-erbA mod: modulates human Rev-erb alpha binding to DNA | P20393 | Rev-erbα–FITC-DNA binding, fluorescence polarization, 90 min | activity, % at 10 µM | 370,000 tested, 0.79% active | AID 1259318;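 active = activity above about 14%, limit read from the data; passing the limit was not always enough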;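 note: 0% = DMSO wells with 35 nM protein and 100% = DMSO wells with 750 nM protein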
Rev-erbA confirm: Rev-erb alpha (human) modulation, hit confirmation. shares compounds with Rev-erbA mod. Rev-erb alpha FITC-DNA binding, fluorescence polarization, 90 min. activation, % at 25 µM. 3,000 tested, 61% active. AID 1259319;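 active = activation at or above a set limit, or at least 3 SD above the negative control mean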;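 note: 0% = 35 nM protein with DMSO and 100% = 750 nM protein high control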
RORg DNA counter: affects RORgamma DNA binding in a Rev-erb alpha counter-screen; shares compounds with Rev-erbA mod; purified RORgamma protein-FITC-DNA binding, fluorescence polarization; IC50, µM; 910 tested, 8% active;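 active = Compounds whose fitted half-maximal concentration for disrupting protein-DNA binding is below 10 micromolar; the record names Rev-erb in its text, so the target is in doubt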
Active calls of the source: *; x = not tested or not shown. Most compounds without a hit are left out; they make up all but 1.6% or so of the library.

SMILES | NPR1 activator | NPR2 activator | V-ATPase pH | PG9 Ab binder | Rev-erbA mod | Rev-erbA confirm | others
COc1ccc(O)c(CN2CCC(n3nccc3NC(=O)CCOc3ccccc3)CC2)c1 | 1.6 | -5.8 | -4.6 | -3.0 | 5.3 | x
CCOC(=O)c1sc(=NC(=O)c2ccco2)n(C)c1C | -2.5 | 0.1 | 4.1 | 1.3 | 1.1 | x
CCCN(C(=O)CSc1cc(-c2ccccc2)c2ccc(OC)cc2n1)C1CCS(=O)(=O)C1 (stereo unspecified) | -7.6 | 4.4 | -3.3 | 0.1 | -2.0 | x
Cc1ccc2[nH]ccc(=O)c2c1 | 2.7 | 4.1 | 2.6 | 2.3 | 7.6 | x
COc1ccc(/C=C2\Oc3cc(OC(=O)N4CCOCC4)ccc3C2=O)c(OC)c1 | 23.4 | -2.6 | 4.6 | -1.7 | 22.1* | 8.7
N#Cc1ccc(CSc2nc3sc4c(c3c(=O)n2-c2ccc(Br)cc2)CCCC4)cc1 | 1.9 | 6.8 | x | x | 23.0* | 8.7
COC(=O)C1CN(Cc2cn(CCOC(C)=O)nn2)CCS(=O)(=O)N1Cc1ccc(OC)cc1 (stereo unspecified) | -1.8 | 9.2 | x | x | -5.0 | x
CC[n+]1ccc(/C=C/c2c[nH]c3ccccc23)cc1 | -11.2 | -8.4 | 4.2 | -8.7 | 133.6* | 130.9* | RORg DNA counter=>40
COc1cccc(NC(=O)Cn2nnc(C(=O)NCCc3ccccc3)c2N)c1 | -2.5 | 4.0 | 0.6 | -2.5 | 19.8* | 5.3
c1ccc(-c2nnc(-c3ccncc3)nc2-c2ccccc2)cc1 | 0.0 | -5.3 | 4.5 | -1.8 | -4.3 | x
O=C(OC12CCCN(C1)/C(=C/c1ccncc1)C2)c1cccc(F)c1 (stereo unspecified) | -1.9 | 3.0 | x | x | 4.6 | x
COC(=O)c1ccc(S(=O)(=O)N2CCC(NC(=O)COc3ccc(F)cc3)CC2)cc1 | -5.0 | -2.0 | x | x | -3.2 | x
CC(=O)NC(Cc1ccccc1)P(=O)(O)O (stereo unspecified) | 2.7 | -2.9 | x | x | 11.7 | x
Cn1cc(CNC(=O)c2cc(-c3ccc(Br)cc3)nc3ccccc23)cn1 | 15.6 | 2.1 | -1.7 | -1.4 | 1.2 | x
CC(NC(=O)c1ccccc1NC(=O)c1ccco1)c1ccccc1 (stereo unspecified) | -2.1 | -1.9 | 0.6 | 1.1 | 21.0* | 21.7*
CC(C)(C)OC(=O)N1CC=C2C(C#N)=C(N)C(C#N)(C#N)C(c3cccs3)C2C1 (stereo unspecified) | 25.0 | -0.4 | 0.9 | -1.5 | 6.6 | x
COC(=O)c1c(NC(=O)c2ccccc2)sc(C(=O)c2ccccc2)c1C | -0.7 | 6.2 | 2.2 | 1.1 | 27.3* | 0.4
Cc1nn(-c2ccccc2)c(C)c1C=NNC(=O)CSc1nc2ccccc2n1C | -2.1 | -10.2 | x | x | 6.8 | x
CCc1ccc2c(c1)NC(=O)C2(C)Cc1ccccc1Cl (stereo unspecified) | -1.3 | -4.5 | x | 0.8 | -2.0 | x
CSc1nc(N)c(C#N)c(-c2ccc(Cl)cc2)c1C#N | -7.9 | -12.7 | -3.7 | 1.7 | 60.2* | 44.7* | RORg DNA counter=>40
Cc1ccc(-c2nnn3c2nc(NCCc2ccc(S(N)(=O)=O)cc2)c2ccccc23)cc1 | 23.6 | 22.6 | -0.2 | 4.0 | 48.3* | 29.8*
O=C(CCCCCNc1nc(=S)[nH]c2ccccc12)NCc1ccccc1Cl | -1.6 | -0.4 | x | 3.7 | 48.7* | 17.2
Cn1c(SCC(=O)c2ccc3c(c2)NC(=O)CO3)nc2ccccc21 | -7.3 | -3.5 | 4.4 | 7.9 | 35.9* | 24.2*
Cc1ccc2[nH]cc(/C=C/c3cc[n+](C)cc3)c2c1 | -11.6 | -11.3 | -0.1 | -21.3 | 232.2* | 142.0* | RORg DNA counter=>40
O=C(NN=Cc1ccc(-c2ccccc2)cc1)c1cc(-c2ccc(Cl)cc2)n[nH]1 | 2.0 | 0.0 | x | x | -11.6 | x
COc1ccc(-n2nc(C(=O)NCC(=O)Nc3cccc(Cl)c3)c3ccccc3c2=O)cc1 | 3.2 | -5.1 | 2.5 | 1.1 | 81.7* | 39.3* | RORg DNA counter=>40
Cc1cc(C)c(NC(=O)c2ccc(S(=O)(=O)N3CCOCC3)cc2)c(C)c1 | 4.3 | 3.4 | -1.0 | 1.4 | 2.1 | x
COc1cc2c3nnc(-c4ccccc4)c-3cn(Cc3ccc(F)cc3)c2cc1OC | 10.8 | 7.4 | -3.0 | 0.1 | 23.0* | 0.1

Screening data deposited in PubChem by several laboratories.
